Compound activity from PubChem.
IL1B secr inh: inflammasome signaling inhibition, IL-1 beta readout; activity change, % at 57.5 µM; hit rate 4.7% among 360,000; THP-1 LPS/ATP IL-1B secretion, AlphaLISA, 16 h; active compounds read low; in the data active = activity change below about -50%; inconclusive = mostly about -30% to -49%
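Secreted IL-1B measured by AlphaLISA bead assay after 16 h compound exposure of THP-1 cells; compounds (final up to 57.5 uM) added 1 h before LPS (250 ng/mL) and ATP (1.25 mM) stimulation; lower signal means less secretion.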
Gal4-VP16 FLuc: counter-screen for ROR gamma inhibitors: Gal4-VP16 reporter; Drosophila S2 Gal4-VP16 UAS-luciferase, luminescence, 20 h; Potency, µM (titrated, usually from 53.6 µM), without a hit: top-dose activity, negative = inhibition, hits mostly inhibitors; hit rate 3.5% among 310,000; AID 2546;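 also: Gal4-VP16 expression switched on by copper sulfate through the metallothionein promoter; potency is read from the fitted curve at half-maximal effect; nearly all actives have a fitted effect of over 50% in size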
DT40 TDP1 no CPT: qHTS for Inhibitors of human tyrosyl-DNA phosphodiesterase 1 (TDP1): qHTS in cells in absence of CPT; DT40 Tdp1-/- hTDP1 cells, no CPT, ATP luminescence, 48 h; Potency, µM (series often up to 46.2 µM), without a hit: at the top dose activity change, negative = growth inhibition, usual class: inhibitors; hit rate 15% among 420,000; AID 686978, 2013; also: potency is read from the fitted curve at half-maximal effect; nearly all actives have a fitted effect of over 55% in size
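Camptothecin absent (DMSO only). Human TDP1-complemented DT40 knockout cells, 400 cells/well, 37 °C for minimum 48 hr; ATP measured via CellTiter-Glo, 30 min dark incubation, luminescence.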
ELG1 repair inh: inhibitors of ELG1-dependent DNA repair in HEK293T cells | HEK293T ELG1-luciferase reporter, luminescence, 16 h; DNA damage induced by 5-fluorouridine | Potency, µM (doses to about 46.1 µM), without a hit: at the highest dose activity change, negative = inhibition, hits mostly inhibitors | hit rate 2.3% among 330,000 | AID 504467; also: potency is read from the fitted curve at half-maximal effect; nearly all actives have a fitted effect of over 55% in size
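HEK293T cells expressing luciferase-tagged ELG1 (2,000/well) received 5-Fluorouridine plus compound or DMSO for 16 hr at 37 °C. Luciferase was read by ONE-Glo luminescence after 30 min at room temperature.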
TDP1 cell CPT: growth inhibition of DT40 Tdp1-/-;hTDP1 cells with camptothecin (screen for TDP1 inhibitors) | chicken DT40 Tdp1-/-;hTDP1 cells + 20 nM CPT, ATP luminescence, 48 h | Potency, µM (titrated, usually from 46.2 µM), without a hit: top-dose activity change, negative = growth inhibition, usual class: inhibitors | hit rate 12% among 420,000; also: potency is read from the fitted curve at half-maximal effect; nearly all actives have a fitted effect of over 55% in size
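Chicken DT40 Tdp1-/- cells complemented with human TDP1, 400 cells/well, exposed to compounds plus 20 nM camptothecin for at least 48 h at 37 C; viability read as ATP content by CellTiter-Glo luminescence.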
RORg inh: inhibitors of mouse ROR gamma transcriptional activity | Potency, µM (highest dose often 53.6 µM), for the others: top-dose activity change, negative = inhibition, actives largely listed as inhibitors | AID 2551 | Drosophila S2 Gal4-RORgamma UAS-luciferase reporter, 20 h | hit rate 5.4% among 310,000 | P51450; also: potency is read from the fitted curve at half-maximal effect; nearly all actives have a fitted effect of over 60% in size
Target sequence (P51450 whole entry, looked up, the tested form may be a part): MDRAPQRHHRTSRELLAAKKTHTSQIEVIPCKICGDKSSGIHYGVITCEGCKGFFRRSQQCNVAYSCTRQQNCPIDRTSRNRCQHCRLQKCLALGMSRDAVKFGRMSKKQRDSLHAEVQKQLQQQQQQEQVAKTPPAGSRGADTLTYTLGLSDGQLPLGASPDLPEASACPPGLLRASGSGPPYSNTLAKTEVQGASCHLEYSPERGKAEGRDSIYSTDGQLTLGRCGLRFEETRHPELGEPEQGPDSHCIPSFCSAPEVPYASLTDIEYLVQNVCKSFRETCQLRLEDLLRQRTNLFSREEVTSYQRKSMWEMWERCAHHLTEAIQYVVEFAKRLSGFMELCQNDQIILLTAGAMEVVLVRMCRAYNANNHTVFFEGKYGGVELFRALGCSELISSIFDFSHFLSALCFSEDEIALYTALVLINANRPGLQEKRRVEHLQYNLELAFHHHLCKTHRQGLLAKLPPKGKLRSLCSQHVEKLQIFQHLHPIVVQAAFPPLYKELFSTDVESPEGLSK
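Using a luciferase readout, inhibitors were identified by reduced reporter activity in Drosophila cells coexpressing a copper-inducible Gal4–ROR gamma fusion and UAS-driven Photinus luciferase, incubated 20 hr after 700 uM copper sulfate.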
Active calls of the source: *; i = inactive; u = inconclusive; x = no result given; [ ] = another dose, or the depositor's remark. Shown are actives, neighbours in structure and some others; about 21% of the full set was active somewhere. Unless noted, calls follow the shape of the dose curve; as a rule, active = well fitted curve in the direction sought with a large enough effect; inconclusive = small, poorly fitted or top-dose-only effect, or another doubt; inactive = no such curve, though single readings can be large; an effect the other way counts as inactive or inconclusive. % is scaled to controls: 0 for no effect and ±100 for the full control effect.

SMILES	IL1B secr inh	Gal4-VP16 FLuc	DT40 TDP1 no CPT	ELG1 repair inh	TDP1 cell CPT	RORg inh
COc1ccc(-c2noc(N3CCC(C(=O)Nc4cc(OC)c(OC)c(OC)c4)CC3)n2)cc1	0	-4%	-13%	1%	-7%	0%
CC(C)CCNC(=O)CCn1c(=O)c2cccn2c2cccnc21	x	x	-16%	x	8%	x
O=C(COC(=O)c1ccc2ccccc2c1)NCc1ccccc1	21	x	-2%	x	-6%	x
CON1C(=O)C(=O)N(OC)C(C)(C)C1(C)C	13	u	-10%	8%	-16%	-1%
Cc1n[nH]c(C)c1NC(=O)CN1CCN(S(=O)(=O)c2ccc(C(F)(F)F)cc2)CC1	-23	x	10%	x	-24%	x
CCOc1ccc(NC(=S)Nc2cccc3ccccc23)cc1	-6	8.9µM*	-14%	u	u	7.9µM*
CCOC(=O)c1c(C)n(C)c2ccc(OCC(O)Cn3nc(C)c(Br)c3C)cc12 (stereo not given)	-6	-6%	18µM*	21µM*	21µM*	4%
N#CC1(Cc2ccccc2)c2ccccc2C=CN1C(=O)c1ccccc1 (stereo not given)	14	4%	u	-5%	u	-39%
COc1ccc(N(C)S(=O)(=O)c2cccc(C(=O)Nc3ccc(-n4cnnn4)cc3)c2)cc1	-4	u	18µM*	18µM*	18µM*	u
COc1ccc(C2C(=O)N(C3CCCCCC3)CC(=O)N2Cc2ccc(C)cc2)cc1 (stereo not given)	x	x	26µM*	x	23µM*	x
Cc1ccc(S(=O)(=O)N2CCN(C(=O)c3cc4c(s3)CCC(C)C4)CC2)cc1 (stereo not given)	6	x	16µM*	0%	u	x
O=C(NCC1CCCCC1)c1csc([C@@H]2O[C@H](CO)[C@H](O)[C@H](O)[C@H]2O)n1	28	x	-2%	x	4%	x
CCC(=O)N1CCC1(C)C(=O)Nc1ccc2nc(C)ccc2c1 (stereo not given)	-7	x	u	x	-15%	x
CC(=O)Nc1ccc(NC(=O)c2cc(-c3cc(C)c(C)cc3O)n[nH]2)cc1	-1	1%	-17%	16%	-9%	-31%
CC(C)C[C@@H](C=O)NC(=O)[C@H](CC(C)C)NC(=O)[C@H](CC(C)C)NC(=O)OCc1ccccc1	x	x	-12%	x	-7%	x
CCn1c(SCC(=O)Nc2ccc(Cl)cc2)nc2nc3c(cc2c1=O)CCCC3	-64*	13µM*	u	u	u	14µM*
Cc1ccc(C)c(S(=O)(=O)N2CCCCC2CCNC(=O)C(=O)NC2CCCC2)c1 (stereo not given)	7	x	16µM*	u	u	x
NC(=O)c1ccc(=O)n(C2OC(CO)C(O)C2O)c1 (stereo not given)	-8	x	-10%	x	u	x
CCOc1cc(CNc2ccc(N(C)C)cc2)cc(Br)c1OCC(=O)NC(C)(C)C	-11	-12%	21µM*	u	18µM*	10µM*
CCn1c(-c2ccccc2F)nc2cc(NC(C)=O)cc(C(=O)N3CCCC3c3nccs3)c21 (stereo not given)	x	x	2%	x	7%[9.04 µM]	x
O=C(Nc1ccn(-c2ccccc2)n1)c1ccccc1Br	2	-11%	u	u	u	u
Cc1nc(SCC(=O)N2CCCC2=O)c2c(C)c(C)sc2n1	3	x	u	x	u	x
COc1ccc(N2CC(C(=O)N[C@@H](C)C(=O)NC3CCCCC3)CC2=O)cc1 (stereo not given in full)	16	-9%	18%	21%	4%	3%
Cc1ccc(C(=O)CNc2ccc(C)cc2C)cc1	-18	-9%	16µM*	u	23µM*	0%
CC(=O)c1ccc(-c2ccc(C(=O)NC3CC(C)(C)NC(C)(C)C3)o2)cc1	-56*	x	u	u	23%	x
SMILES	IL1B secr inh	Gal4-VP16 FLuc	DT40 TDP1 no CPT	ELG1 repair inh	TDP1 cell CPT	RORg inh
Cc1c(Cl)cccc1NC(=S)N/N=C/c1ccccc1Cl	4	4.5µM*	u	u	u	1µM*
COc1ccc(NC(=S)N(CCCN2CCOCC2)Cc2cn(C)c3ccccc23)cc1OC	-11	0%	u	-11%	-29%	-13%
NC(=O)c1cccc(Nc2nc(C(N)Cc3ccc(C(F)(F)F)cc3)cs2)n1 (stereo not given)	-28	x	10µM*	x	6.5µM*	x
COc1ccc(N2C(=O)C3CC=C(Cl)CC3C2=O)cc1 (stereo not given)	14	-3%	-1%	25%	0%	13%
Clc1ccc(-c2nc3ccc(Cl)cn3c2Cc2ccccc2)cc1	24	x	u	x	u	x
CCOC(=O)c1[nH]c(C)c(CCC(=O)N2CCN(c3cc(Cl)ccc3C)CC2)c1C	x	x	23µM*	x	u	x
CCOC(=O)C[C@@H]1OC[C@H](C(C)C)N1S(=O)(=O)c1ccc(C)cc1	24	x	u	x	u	x
CCCCS(=O)(=O)N1CCN(S(=O)(=O)c2cccs2)CC1	i	4%	2%	-2%	5%	12%
Cc1nn(CC(=O)Nc2ccc3c(c2)nc(CCN2CCCCC2)n3C)c(=O)c2ccccc12	-12	-11%	u	-14%	11µM*	-22%
COc1cc(CNC(C)c2ccccc2)cc(Br)c1OCc1ccccc1 (stereo not given)	-88*	u	9.2µM*	u	-94%	u
O=C(/C=C/c1ccccc1)Nc1ccc(Br)cn1	0	-3%	2.3µM*	u	2.3µM*	14%
O=[N+]([O-])c1ccc(Cc2cncc(O)c2)cc1	2	-1%	u	-9%	0%	19%
CCOC(=O)Cc1cc(=O)n(-c2nc3ccccc3s2)[nH]1	13	4%	18µM*	13%	-29%	-21%
CC(CCC#N)[N+](=O)[O-] (stereo not given)	x	3%	x	x	x	2%
CCCN1C(=O)/C(=C/c2ccc(C)o2)NC1=S	x	u	x	5%	x	u
